# The entries come from a sample that favours hits as a whole.
# Pf apPOL block – Pf-apPOL DNA polymerase inhibition. Recombinant Pf-apPOL, molecular beacon fluorescence, 1.5 h. inhibition, % at 10 µM. 0.25% of 210,000 active
# mHTT-CaM PPI inh – inhibitors of human mutant huntingtin-calmodulin interaction; P42858; AlphaScreen His-mHTT/GST-CaM binding, luminescence; inhibition, % at 15 µM; 3.6% of 190,000 active; AID 1671202
# Hits are given with their value; - = inactive; . = no result given; ! = not active in a repeat. No stated cut-off is given here; in the data, active means inhibition above about 50%; inactive means the rest.
SMILES,Pf apPOL block,mHTT-CaM PPI inh
CN1CCC(N(C)C(=O)c2cc3c(-c4ccccc4)nn(-c4ccccc4)c3s2)CC1,-,99.9
CC(=O)c1c(C(C)=O)c(C)n(-c2cc(C)c(C)cc2N)c1C,-,-
CCCn1c(=N)c(C(=O)NCc2ccco2)cc2c(=O)n3ccccc3nc21,-,-
CCOc1ccc(/C=C(\C#N)c2nc3ccc(C)cc3[nH]2)cc1,-,-
Cc1ccccc1CC(=O)NC1CCc2[nH]c3c(C)cccc3c2C1 (configuration not stated),-,-
O=[N+]([O-])c1ccc2nc(SCc3ccccc3F)sc2c1,-,-
O=C(NCCCN1CCCCC1)c1cccc(C2CCCN(C(=O)Nc3ccccc3)C2)c1 (configuration not stated),-,-
Cc1cccc(NC(=O)Cc2nc(-c3ccccn3)n[nH]2)c1,-,99
Cn1c(=O)c2c(ncn2CC(=O)N/N=C/C=C\c2ccco2)n(C)c1=O,.,-
CC(NC(=O)C(=O)NCCO)c1ccccc1 (configuration not stated),-,-
CCc1ccc(C2(O)CC(C(F)(F)F)=NN2C(=O)c2cccc(Br)c2)cc1 (configuration not stated),-,-
Fc1ccc(C2Nc3c(Cl)cccc3C3C=CCC32)cc1 (configuration not stated),-,-
O=C(CN1CCN(c2ccccc2F)C1=O)Nc1ccc2ncccc2c1,-,-
O=C(NCc1ccccn1)c1cccc(N2CCNC(c3ccccc3)C2)n1 (configuration not stated),-,85.4
CC(C)Cc1nnc(NS(=O)(=O)Cc2ccccc2)s1,-,-
O=C(NCCNc1ccc([N+](=O)[O-])cc1Cl)c1ccccc1Br,-,-
COc1ccc(Cl)cc1N1C(=O)CSC1c1cccc([N+](=O)[O-])c1 (configuration not stated),-,-
CSCCC(C(=O)Nc1cccc(Cl)c1)N1C(=O)c2ccccc2C1=O (configuration not stated),-,-
Cc1ccc(C2CN(S(=O)(=O)c3c(C)noc3C)CCN2C)cc1 (configuration not stated),-,-
CC(=O)N1CCN(CC(=O)N2N=C(c3ccccc3)CC2c2ccc(C)cc2)CC1 (configuration not stated),-,63.5
Cc1cccc(C(=O)N2CCCN(c3cc(-c4ccccc4)[nH]n3)CC2)c1,-,-
Cc1ccc(C2Oc3ccccc3C3=C2C(c2cccs2)n2ncnc2N3)cc1 (configuration not stated),-,-
O=C(CN1C(=O)/C(=C/c2ccc(Cl)cc2)Sc2ccccc21)NCCN1CCCC1,-,-
Cc1cc2c(C(C)C)c(O)c(O)c(C=O)c2c(O)c1-c1c(C)cc2c(C(C)C)c(O)c(O)c(C=O)c2c1O,87.8!,.
O=C(c1ccccc1)N1CCN(c2cc(Oc3ccccc3)ncn2)CC1,-,-
SMILES,Pf apPOL block,mHTT-CaM PPI inh
CC(C)C1C(=O)N(Cc2cn(CCC3OCCCO3)nn2)CCS(=O)(=O)N1Cc1ccc(-c2ccc(F)cc2)cc1 (configuration not stated),-,69.7
O=C(CSc1nc2ccccc2o1)Nc1ccc2c(c1)C(=O)c1ccccc1C2=O,-,-
COc1ccc(C(=O)N2CCN=C2N2CCN(c3cccc(Cl)c3)CC2)cc1,-,85
CNC(=O)CN(c1cccc([N+](=O)[O-])c1)S(=O)(=O)c1ccccc1,-,-
COc1cc(C2C(C#N)=C(N)Oc3c2oc(CO)cc3=O)cc(OC)c1OC (configuration not stated),-,-
CC(C)N1C(=O)S/C(=C\c2ccccc2OCc2ccc(C(=O)O)cc2)C1=O,-,-
CC(=O)c1c(-c2ccccc2)c2cc(Br)ccc2[nH]c1=O,-,58.0
O=C(Nc1nnc2ccccn12)c1ccccc1Br,-,100
Cc1ccccc1OCCOc1ccc(Cl)cc1C=O,-,-
Cc1ccc(C(c2ccc(C)o2)c2cc([N+](=O)[O-])cc(Br)c2O)o1,-,64.7
Cn1cnc2cc(NCc3nc4ccccc4n3Cc3ccccc3)ccc21,-,87.9!
COCCN(Cc1ccsc1)C(=O)C(c1ccccc1)c1ccccc1,-,-
Cc1ccc(C2=NNC(C)(C3(C)NN=C(c4ccc(C)cc4)S3)S2)cc1 (configuration not stated),.,-
O=C(Cc1cccs1)Nc1cnc(-c2ccccc2)nc1,-,51.2
COc1ccccc1-c1cc2c(c3c1ccn3C)C1CCC2O1 (configuration not stated),-,-
CCOC=C1C(=O)N(c2ccccc2)C(=O)c2cc(OC)ccc21,-,.
COc1ccc(CNC(=O)C2CCCN(Cc3nc(-c4ccccc4F)oc3C)C2)cc1 (configuration not stated),-,-
Cc1ccc(-c2c(C(=O)NC3CC3)nc3ccccn23)cc1,-,-
O=C(C[C@H]1C(=O)N(Cc2ccccc2)C[C@@H]1Cc1ccccc1)Nc1ccc(Br)cc1,-,52.4
COc1cc(NC(=O)c2ccc(Cl)cc2[N+](=O)[O-])c(OC)cc1NC(=O)c1ccccc1,-,-
Fc1ccc(CN2COc3cc4c(cc3C2)OCN(Cc2ccc(F)cc2)C4)cc1,.,-
Cc1cccc(-c2noc(C3CCCN3C(=O)COc3ccc(Cl)cc3C)n2)c1 (configuration not stated),-,76.4
Cc1cc(C)cc(N2CC(C(=O)NCC(C)C)CC2=O)c1 (configuration not stated),-,-
Oc1c(Cl)cc(Cl)cc1CNc1cccc(F)c1,-,96
O=c1sc2ccccc2c(Nc2ccc([N+](=O)[O-])cc2)c1[N+](=O)[O-],.,-
SMILES,Pf apPOL block,mHTT-CaM PPI inh
COc1ccc(/C=C2\c3cc([N+](=O)[O-])ccc3-c3c2cc([N+](=O)[O-])cc3[N+](=O)[O-])cc1OC,-,-
Cc1ccc2[nH]cc(CCN3CC(C(=O)Nc4nnc(CC(C)(C)C)s4)CC3=O)c2c1 (configuration not stated),-,-
Cc1ccc(O)c(N=Cc2ccc(Br)c([N+](=O)[O-])c2)c1,-,58
CCNC(=O)c1cccc2c1CCN2C(=O)CC,-,100.2
O=C(Cc1ccccc1)Nc1cc(-c2nc3ncccc3o2)ccc1Cl,-,-
N#CCC(=O)c1ccc(Cl)cc1,-,-
O=C(CSc1nn2c(SCC(=O)Nc3ccccn3)nnc2s1)Nc1ccccn1,-,-
N=c1n(CCO)c2ccccc2n1Cc1ccc(Cl)c(Cl)c1,-,-
O=C(CCCOc1ccccc1)N1CCN(Cc2ccccc2)CC1,-,-
Cc1cc2c(c(=O)[nH]1)C(=O)O/C2=C\c1ccc(C)o1,-,69
COc1ccc(S(=O)(=O)N2CC=C(c3cn(C)c4ncccc34)CC2)cc1Cl,-,-
COc1ccc(C(=O)Nc2cc(OC)cc3cccnc23)cc1,-,-
CCN1C(=O)Cc2cc(C(=O)N3CCN(c4ccccc4Cl)CC3)ccc21,-,-
O=[N+]([O-])c1cccc(S(=O)(=O)n2cc(Br)cn2)c1,-,80
CCCn1ccc2sc(C)c(C(=O)N3CCCC3)c2c1=O,-,-
COc1ccccc1N1C(=O)C=C(c2ccc(Cl)cc2)C1=O,-,-
Cc1cccn2cc(C(=O)NCCN3CCCCC3C)nc12 (configuration not stated),-,-
O=C1CCCC2=C1C(c1cccc(Cl)c1)C1C(=O)c3ccccc3C1=N2 (configuration not stated),-,-
Cc1cc(I)ccc1N=Cc1nc(-c2ccc(Cl)cc2)oc1O,-,-
Cc1ccc(C2=NN(C(=O)CN(C)C(=O)C(C)C)C(c3ccc(F)cc3)C2)cc1C (configuration not stated),-,98
Oc1ccc(C2CC(c3ccccc3O)=NN2)cc1 (configuration not stated),-,96
CC(=O)c1cccc(Nc2nc(-c3ccccc3)cs2)c1,-,-

# Compound activity deposited in PubChem by University of Kansas High Throughput Screening Laboratory.
